Results from PMC11006913.
Where a chain is given by its changes, count along the chain named.

What was measured:
Assay in all cases: PBM; 200 nM protein, PBS
Conditions in all cases: dsDNA, one strand shown
SIX6 [1] = molecular target: T1, SIX6 (Homo sapiens, UniProt O95475 114-200, L167I)
T1 sequence: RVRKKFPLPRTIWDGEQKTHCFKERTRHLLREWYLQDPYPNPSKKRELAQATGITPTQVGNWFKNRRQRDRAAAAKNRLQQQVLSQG

HOXA7 [2] = molecular target: HOXA7 (Homo sapiens, UniProt P31268 116-202)
SIX6 [3] = molecular target: T2, SIX6 (Homo sapiens, UniProt O95475 114-200, H141N)
T2 sequence: T1 sequence with H28N, I54L

SIX6 [4] = molecular target: T3, SIX6 (Homo sapiens, UniProt O95475 114-200, T165P)
T3 sequence: T1 sequence with T52P, I54L

SIX6 [5] = molecular target: T4, SIX6 (Homo sapiens, UniProt O95475 114-200, L167M)
T4 sequence: T1 sequence with I54M

SIX6 [6] = molecular target: T5, SIX6 (Homo sapiens, UniProt O95475 114-200, L143M)
T5 sequence: T1 sequence with L30M, I54L

SIX6 [7] = molecular target: T6, SIX6 (Homo sapiens, UniProt O95475 114-200, L143I)
T6 sequence: T1 sequence with L30I, I54L

SIX6 [8] = molecular target: T7, SIX6 (Homo sapiens, UniProt O95475 114-200, T165G)
T7 sequence: T1 sequence with T52G, I54L

SIX6 [9] = molecular target: T8, SIX6 (Homo sapiens, UniProt O95475 114-200, T139Q)
T8 sequence: T1 sequence with T26Q, I54L

SIX6 [10] = molecular target: T9, SIX6 (Homo sapiens, UniProt O95475 114-200, T165A)
T9 sequence: T1 sequence with T52A, I54L

SIX6 [11] = molecular target: T10, SIX6 (Homo sapiens, UniProt O95475 114-200, L167V)
T10 sequence: T1 sequence with I54V

SIX6 [12] = molecular target: T11, SIX6 (Homo sapiens, UniProt O95475 114-200)
T11 sequence: T1 sequence with I54L

SIX6 [13] = molecular target: T12, SIX6 (Homo sapiens, UniProt O95475 114-200, T165I)
T12 sequence: T1 sequence with T52I, I54L

HOXA7 [14] = molecular target: HOXA7 (Homo sapiens, UniProt P31268 116-202, W177C)
HOXA7 (Homo sapiens, UniProt P31268 116-202, W177C), sequence (P31268 116-202 W177C): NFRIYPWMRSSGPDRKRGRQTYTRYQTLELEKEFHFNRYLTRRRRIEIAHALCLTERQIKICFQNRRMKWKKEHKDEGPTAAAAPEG

HOXA4 [15] = molecular target: HOXA4 (Homo sapiens, UniProt Q00056 201-287, W262R)
HOXA4 (Homo sapiens, UniProt Q00056 201-287, W262R), sequence (Q00056 201-287 W262R): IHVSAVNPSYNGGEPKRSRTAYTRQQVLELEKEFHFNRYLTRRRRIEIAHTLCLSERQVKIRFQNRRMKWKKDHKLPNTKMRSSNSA

HOXC9 [16] = molecular target: HOXC9 (Homo sapiens, UniProt P31274 178-260, K195R)
HOXC9 (Homo sapiens, UniProt P31274 178-260, K195R), sequence (P31274 178-260 K195R): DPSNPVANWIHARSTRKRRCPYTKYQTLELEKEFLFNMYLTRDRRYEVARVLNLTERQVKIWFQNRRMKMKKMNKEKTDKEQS

HOXA4 [17] = molecular target: HOXA4 (Homo sapiens, UniProt Q00056 201-287, R217L)
HOXA4 (Homo sapiens, UniProt Q00056 201-287, R217L), sequence (Q00056 201-287 R217L): as the sequence (Q00056 201-287 W262R) above, with R17L, R62W counted along it

HOXC9 [18] = molecular target: HOXC9 (Homo sapiens, UniProt P31274 178-260)
HOXC9 (Homo sapiens, UniProt P31274 178-260), sequence (P31274 178-260): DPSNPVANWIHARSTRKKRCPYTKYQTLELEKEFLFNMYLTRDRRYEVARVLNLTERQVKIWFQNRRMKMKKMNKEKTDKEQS

HOXD13 [19] = molecular target: HOXD13 (Homo sapiens, UniProt P35453 263-343, T313R)
HOXD13 (Homo sapiens, UniProt P35453 263-343, T313R), sequence (P35453 263-343 T313R): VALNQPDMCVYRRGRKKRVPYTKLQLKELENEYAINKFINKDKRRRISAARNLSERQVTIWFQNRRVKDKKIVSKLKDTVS

HOXC9 [20] = molecular target: HOXC9 (Homo sapiens, UniProt P31274 178-260, R193K)
HOXC9 (Homo sapiens, UniProt P31274 178-260, R193K), sequence (P31274 178-260 R193K): as the sequence (P31274 178-260) above, with R16K counted along it

HOXD13 [21] = molecular target: HOXD13 (Homo sapiens, UniProt P35453 263-343)
HOXD13 (Homo sapiens, UniProt P35453 263-343), sequence (P35453 263-343): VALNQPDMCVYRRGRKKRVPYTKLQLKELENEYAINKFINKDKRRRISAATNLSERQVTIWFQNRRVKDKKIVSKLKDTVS

HOXA4 [22] = molecular target: HOXA4 (Homo sapiens, UniProt Q00056 201-287)
HOXA4 (Homo sapiens, UniProt Q00056 201-287), sequence (Q00056 201-287): as the sequence (Q00056 201-287 W262R) above, with R62W counted along it

HOXD13 [23] = molecular target: HOXD13 (Homo sapiens, UniProt P35453 263-343, T313A)
HOXD13 (Homo sapiens, UniProt P35453 263-343, T313A), sequence (P35453 263-343 T313A): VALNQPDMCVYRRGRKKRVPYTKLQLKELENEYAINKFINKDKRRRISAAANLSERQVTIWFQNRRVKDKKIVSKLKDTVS

HOXC9 [24] = molecular target: HOXC9 (Homo sapiens, UniProt P31274 178-260, R222W)
HOXC9 (Homo sapiens, UniProt P31274 178-260, R222W), sequence (P31274 178-260 R222W): as the sequence (P31274 178-260) above, with R45W counted along it

HOXA4 [25] = molecular target: HOXA4 (Homo sapiens, UniProt Q00056 201-287, W262F)
HOXA4 (Homo sapiens, UniProt Q00056 201-287, W262F), sequence (Q00056 201-287 W262F): as the sequence (Q00056 201-287 W262R) above, with R62F counted along it

HOXB6 [26] = molecular target: HOXB6 (Homo sapiens, UniProt P17509 132-218, K202E)
HOXB6 (Homo sapiens, UniProt P17509 132-218, K202E), sequence (P17509 132-218 K202E): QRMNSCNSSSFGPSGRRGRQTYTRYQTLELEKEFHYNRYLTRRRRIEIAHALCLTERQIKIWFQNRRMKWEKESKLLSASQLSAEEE

MSX2 [27] = molecular target: MSX2 (Homo sapiens, UniProt P35548 130-214, R199I)
MSX2 (Homo sapiens, UniProt P35548 130-214, R199I), sequence (P35548 130-214 R199I): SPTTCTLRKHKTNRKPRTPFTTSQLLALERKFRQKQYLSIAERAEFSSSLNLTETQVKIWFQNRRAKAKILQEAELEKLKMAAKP

MSX2 [28] = molecular target: MSX2 (Homo sapiens, UniProt P35548 130-214)
MSX2 (Homo sapiens, UniProt P35548 130-214), sequence (P35548 130-214): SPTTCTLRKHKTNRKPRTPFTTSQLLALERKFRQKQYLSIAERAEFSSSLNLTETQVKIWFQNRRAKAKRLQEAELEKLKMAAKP

MSX2 [29] = molecular target: MSX2 (Homo sapiens, UniProt P35548 130-214, F161Y)
MSX2 (Homo sapiens, UniProt P35548 130-214, F161Y), sequence (P35548 130-214 F161Y): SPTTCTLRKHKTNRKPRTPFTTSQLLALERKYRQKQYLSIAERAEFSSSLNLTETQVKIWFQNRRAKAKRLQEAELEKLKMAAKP

HOXB6 [30] = molecular target: HOXB6 (Homo sapiens, UniProt P17509 132-218)
HOXB6 (Homo sapiens, UniProt P17509 132-218), sequence (P17509 132-218): as the sequence (P17509 132-218 K202E) above, with E71K counted along it

HOXA7 (Homo sapiens, UniProt P31268 116-202), sequence (P31268 116-202): as the sequence (P31268 116-202 W177C) above, with C62W counted along it

Question: Which results are given for AATACGAT?
Answer: binding signal (SIX6 [1]): 10.6 upbm affinity estimate (log intensity, higher = more binding, comparable within an allelic series); binding signal (HOXA7 [2]): 9.45 upbm affinity estimate (log intensity, higher = more binding, comparable within an allelic series); binding signal (SIX6 [3]): 10.5 upbm affinity estimate (log intensity, higher = more binding, comparable within an allelic series); binding signal (SIX6 [4]): 9.88 upbm affinity estimate (log intensity, higher = more binding, comparable within an allelic series); binding signal (SIX6 [5]): 10.3 upbm affinity estimate (log intensity, higher = more binding, comparable within an allelic series); binding signal (SIX6 [6]): 10.5 upbm affinity estimate (log intensity, higher = more binding, comparable within an allelic series); binding signal (SIX6 [7]): 10.1 upbm affinity estimate (log intensity, higher = more binding, comparable within an allelic series); binding signal (SIX6 [8]): 10.5 upbm affinity estimate (log intensity, higher = more binding, comparable within an allelic series); binding signal (SIX6 [9]): 10.7 upbm affinity estimate (log intensity, higher = more binding, comparable within an allelic series); binding signal (SIX6 [10]): 10.5 upbm affinity estimate (log intensity, higher = more binding, comparable within an allelic series); binding signal (SIX6 [11]): 10.3 upbm affinity estimate (log intensity, higher = more binding, comparable within an allelic series); binding signal (SIX6 [12]): 10.5 upbm affinity estimate (log intensity, higher = more binding, comparable within an allelic series); binding signal (SIX6 [13]): 10.4 upbm affinity estimate (log intensity, higher = more binding, comparable within an allelic series); binding signal (HOXA7 [14]): 8.84 upbm affinity estimate (log intensity, higher = more binding, comparable within an allelic series)

Question: Which results are given for GATCTTCA?
Answer: binding signal (SIX6 [1]): 10.3 upbm affinity estimate (log intensity, higher = more binding, comparable within an allelic series); binding signal (SIX6 [3]): 10.3 upbm affinity estimate (log intensity, higher = more binding, comparable within an allelic series); binding signal (SIX6 [4]): 9.68 upbm affinity estimate (log intensity, higher = more binding, comparable within an allelic series); binding signal (SIX6 [8]): 10.3 upbm affinity estimate (log intensity, higher = more binding, comparable within an allelic series); binding signal (SIX6 [9]): 10.4 upbm affinity estimate (log intensity, higher = more binding, comparable within an allelic series); binding signal (SIX6 [11]): 10.2 upbm affinity estimate (log intensity, higher = more binding, comparable within an allelic series); binding signal (SIX6 [12]): 10.3 upbm affinity estimate (log intensity, higher = more binding, comparable within an allelic series)

Question: With GATATACA as the sequence, how does the binding signal (SIX6 [1]) read?
Answer: 11.1 upbm affinity estimate (log intensity, higher = more binding, comparable within an allelic series)

Question: And the binding signal (SIX6 [5])?
Answer: 10.9 upbm affinity estimate (log intensity, higher = more binding, comparable within an allelic series)

Question: What about the binding signal (SIX6 [7]) of the same sequence?
Answer: 10.4 upbm affinity estimate (log intensity, higher = more binding, comparable within an allelic series)

Question: What about the binding signal (SIX6 [13]) of the same sequence?
Answer: 10.9 upbm affinity estimate (log intensity, higher = more binding, comparable within an allelic series)

Question: With CTATACTA as the sequence, how does the binding signal (SIX6 [1]) read?
Answer: 10.2 upbm affinity estimate (log intensity, higher = more binding, comparable within an allelic series)

Question: What about the binding signal (SIX6 [3]) of the same sequence?
Answer: 10.1 upbm affinity estimate (log intensity, higher = more binding, comparable within an allelic series)

Question: What about the binding signal (SIX6 [5]) of the same sequence?
Answer: 10.2 upbm affinity estimate (log intensity, higher = more binding, comparable within an allelic series)

Question: And the binding signal (SIX6 [8])?
Answer: 10.2 upbm affinity estimate (log intensity, higher = more binding, comparable within an allelic series)

Question: What about the binding signal (SIX6 [11]) of the same sequence?
Answer: 10.1 upbm affinity estimate (log intensity, higher = more binding, comparable within an allelic series)

Question: What about the binding signal (SIX6 [12]) of the same sequence?
Answer: 10.2 upbm affinity estimate (log intensity, higher = more binding, comparable within an allelic series)

Question: What about the binding signal (SIX6 [13]) of the same sequence?
Answer: 10.1 upbm affinity estimate (log intensity, higher = more binding, comparable within an allelic series)

Question: How did the binding signal (SIX6 [1]) turn out when AGTATCAA was run?
Answer: 11.1 upbm affinity estimate (log intensity, higher = more binding, comparable within an allelic series)

Question: And the binding signal (SIX6 [3])?
Answer: 11.1 upbm affinity estimate (log intensity, higher = more binding, comparable within an allelic series)

Question: And the binding signal (SIX6 [8])?
Answer: 11.1 upbm affinity estimate (log intensity, higher = more binding, comparable within an allelic series)

Question: What about the binding signal (SIX6 [10]) of the same sequence?
Answer: 11.1 upbm affinity estimate (log intensity, higher = more binding, comparable within an allelic series)

Question: For CCCGACGC, which binding signal (HOXA4 [15]) is on record?
Answer: 9.83 upbm affinity estimate (log intensity, higher = more binding, comparable within an allelic series)

Question: What about the binding signal (HOXC9 [16]) of the same sequence?
Answer: 9.46 upbm affinity estimate (log intensity, higher = more binding, comparable within an allelic series)

Question: What about the binding signal (HOXA4 [17]) of the same sequence?
Answer: 9.86 upbm affinity estimate (log intensity, higher = more binding, comparable within an allelic series)

Question: What about the binding signal (HOXC9 [18]) of the same sequence?
Answer: 9.54 upbm affinity estimate (log intensity, higher = more binding, comparable within an allelic series)

Question: What about the binding signal (HOXD13 [19]) of the same sequence?
Answer: 9.45 upbm affinity estimate (log intensity, higher = more binding, comparable within an allelic series)

Question: And the binding signal (HOXC9 [20])?
Answer: 9.42 upbm affinity estimate (log intensity, higher = more binding, comparable within an allelic series)

Question: What about the binding signal (HOXD13 [21]) of the same sequence?
Answer: 9.26 upbm affinity estimate (log intensity, higher = more binding, comparable within an allelic series)

Question: What about the binding signal (HOXA4 [22]) of the same sequence?
Answer: 9.73 upbm affinity estimate (log intensity, higher = more binding, comparable within an allelic series)

Question: What about the binding signal (HOXD13 [23]) of the same sequence?
Answer: 9.49 upbm affinity estimate (log intensity, higher = more binding, comparable within an allelic series)

Question: What about the binding signal (HOXC9 [24]) of the same sequence?
Answer: 9.75 upbm affinity estimate (log intensity, higher = more binding, comparable within an allelic series)

Question: What about the binding signal (HOXA4 [25]) of the same sequence?
Answer: 9.96 upbm affinity estimate (log intensity, higher = more binding, comparable within an allelic series)

Question: How did the binding signal (SIX6 [1]) turn out when CAGATATC was run?
Answer: 11.1 upbm affinity estimate (log intensity, higher = more binding, comparable within an allelic series)

Question: What about the binding signal (SIX6 [9]) of the same sequence?
Answer: 11.1 upbm affinity estimate (log intensity, higher = more binding, comparable within an allelic series)

Question: What about the binding signal (SIX6 [11]) of the same sequence?
Answer: 10.8 upbm affinity estimate (log intensity, higher = more binding, comparable within an allelic series)

Question: How did the binding signal (HOXA4 [15]) turn out when GCCCGGAC was run?
Answer: 9.85 upbm affinity estimate (log intensity, higher = more binding, comparable within an allelic series)

Question: What about the binding signal (HOXB6 [26]) of the same sequence?
Answer: 9.01 upbm affinity estimate (log intensity, higher = more binding, comparable within an allelic series)

Question: What about the binding signal (HOXA4 [17]) of the same sequence?
Answer: 9.75 upbm affinity estimate (log intensity, higher = more binding, comparable within an allelic series)

Question: And the binding signal (MSX2 [27])?
Answer: 9.48 upbm affinity estimate (log intensity, higher = more binding, comparable within an allelic series)

Question: What about the binding signal (HOXA4 [22]) of the same sequence?
Answer: 9.68 upbm affinity estimate (log intensity, higher = more binding, comparable within an allelic series)

Question: What about the binding signal (MSX2 [28]) of the same sequence?
Answer: 9.46 upbm affinity estimate (log intensity, higher = more binding, comparable within an allelic series)

Question: What about the binding signal (MSX2 [29]) of the same sequence?
Answer: 9.5 upbm affinity estimate (log intensity, higher = more binding, comparable within an allelic series)

Question: And the binding signal (HOXA4 [25])?
Answer: 9.88 upbm affinity estimate (log intensity, higher = more binding, comparable within an allelic series)

Question: What about the binding signal (HOXB6 [30]) of the same sequence?
Answer: 8.94 upbm affinity estimate (log intensity, higher = more binding, comparable within an allelic series)
